Source: PubChem BioAssay AID431 (Sanford-Burnham Center for Chemical Genomics, 2006)
Screen size: about 63,000 compounds; about 1,100 (1.7%) were called active. The sample as a whole holds a higher share of actives than the screen did. Entries with a potency or affinity are not part of this list. A number with no mark means an inactive call.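 Rule for the calls: active = compounds whose percent cytotoxicity in the single-dose primary screen, scaled between solvent and toxic-drug controls, exceeds 50; inactive = the rest.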

Test: cytotoxicity in KRAS-transformed pancreatic duct cells, primary screen, cell-based, fluorescence, HTS (AID 431);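 note: 0% = DMSO solvent wells and 100% = doxorubicin-treated wells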
Conditions: HPDE-C7K KRASV12 cells, Alamar Blue viability, 48 h; at 10 µM; active compounds read high
In the case of `O=C1N=c2ccccc2=C1c1sc(=S)n(CC2CCCO2)c1O` (stereo not drawn), the cytotoxicity is reported as 20.6%.
`C(=C\c1ccccc1)/CN1CCN(C(c2ccccc2)c2ccccc2)CC1` showed a cytotoxicity of 2.8%.
`CC(C)(O)C1=NOC(c2ccccc2)C1` (stereo not drawn) showed a cytotoxicity of 6.7%.
`COc1ccccc1C(=O)N1CCN(S(=O)(=O)Cc2ccccc2)CC1` gave a cytotoxicity of -0.3%.
Compound `CCOC(=O)c1c(C)[nH]c(C(=O)CSc2nnnn2-c2ccccc2)c1C` has a cytotoxicity of -2.7%.
`COCCn1c(SCC#N)nnc1-c1ccccc1O` gave a cytotoxicity of -24.2%.
Compound `COC(=O)C1=C(C)N(c2ccc(F)c(Cl)c2)C(=O)C1` has a cytotoxicity of 0.2%.
With `CCCc1nc(-c2cc3ccc(C)cc3[nH]c2=O)no1` the cytotoxicity was 6.3%.
`CC(Oc1ccc(Cl)cc1)C(=O)Nc1nccs1` (stereo not drawn) showed a cytotoxicity of -6%.
`CCOc1ccc(-n2c(=O)cc(N3CCN(c4ccccc4)CC3)[nH]c2=O)cc1` gave a cytotoxicity of 7.9%.
For `Cc1nc2sc3c(c2c2nnc(SCC(=O)NCc4ccco4)n12)CCCC3`, the cytotoxicity was 5.1%.
In the case of `CN(Cc1ccccc1)C(=O)C1CCN(Cc2ccc(F)cc2)CC1`, the cytotoxicity is reported as 8.6%.
Work on `CC(=O)c1ccc(C(=O)Nc2nnc(-c3ccc(Cl)cc3)o2)cc1` yielded a cytotoxicity of 44.7%.
Work on `O=C(Nc1cnn(Cc2ccc(Cl)cc2)c1)c1cnccn1` yielded a cytotoxicity of -2.7%.
In the case of `COc1ccc(C(=O)N2CCN(c3cccc(Cl)c3)CC2)c(OC)c1`, the cytotoxicity is reported as 50.5% (active).
`CCn1c(SCC(=O)Nc2ccccc2OC)nnc1-c1cnccn1` showed a cytotoxicity of -28%.
Compound `Cc1cccc2nc(Cn3c(=O)n(CCC(=O)NCc4ccco4)c(=O)c4sccc43)cc(=O)n12` has a cytotoxicity of 2.4%.
With `Cc1occc1C(=O)Nc1cc(C(F)(F)F)ccc1Cl` the cytotoxicity was -12.7%.
For `CCOc1ccc(C2CC(=O)NC(SCC(=O)OC)=C2C#N)cc1` (stereo not drawn), the cytotoxicity was -6.5%.
`Cc1ccnc(NC(=O)CCC(=O)N(CC(=O)NC2CCCCC2)c2ccc3c(c2)OCO3)c1` gave a cytotoxicity of -7.7%.
`c1ccc2c(c1)[nH]c1c(N3CCSCC3)ncnc12` gave a cytotoxicity of 44.2%.
With `COC(=O)c1c(NC(=O)CSc2nc3c(c(=O)n(C)c(=O)n3C)n2C(C)C)sc(C)c1C` the cytotoxicity was -14%.
`CCOc1ccc(OCC)c(NC(=O)CN(c2ccc(C)cc2)S(=O)(=O)c2c(C)noc2C)c1` gave a cytotoxicity of -6.3%.
For `Cc1ccc(SC/C(O)=C(\C#N)c2nc3ccccc3s2)cc1`, the cytotoxicity was 79.7% (active).
Work on `c1ccc2nc3c(nc2c1)sc1nc2ccccc2n13` yielded a cytotoxicity of -4%.
With `CC(C)NC(=O)CN(C(=O)CCC(=O)Nc1ccccn1)c1ccc(F)c(Cl)c1` the cytotoxicity was 2.5%.
`CCC(CC)C(=O)NCCc1cc2c(OC)ccc(OC)c2[nH]c1=O` showed a cytotoxicity of 7.1%.
With `CC(C)Cn1c(CN2CCN(c3ccccc3F)CC2)nc2c1c(=O)[nH]c(=O)n2C` the cytotoxicity was -9.3%.
With `O=c1oc(-c2cccs2)nc2sc3c(c12)CCC3` the cytotoxicity was 33%.
Compound `O=C(CCN1CCCC1)Nc1cccc(Br)c1` has a cytotoxicity of 3.2%.
For `COCc1[nH]nc2c1C(c1ccc(F)cc1F)C(C#N)=C(N)O2` (stereo not drawn), the cytotoxicity was -13.5%.
For `Cc1cccc(N2CCN(C(=O)c3cn(C)c(=O)c4c3c3ccccc3n4C)CC2)c1C`, the cytotoxicity was 88.5% (active).
With `CC1=CC(C)(C)N2C(=O)C3(C(C#N)=C(N)Oc4cc(O)ccc43)c3cccc1c32` (stereo not drawn) the cytotoxicity was 74.3% (active).
Work on `CC1Cn2c(nnc2-c2cccc(Cl)c2)S1` (stereo not drawn) yielded a cytotoxicity of 3.6%.
`CS(=O)(=O)Nc1cccc2cccnc12` gave a cytotoxicity of 14.8%.
In the case of `COC(=O)c1ccc(C)c(NS(=O)(=O)c2ccc(NC(C)=O)cc2)c1`, the cytotoxicity is reported as 4.5%.
With `Cc1ccc(NC(=O)c2cnn(-c3ccccc3)c2NC(=O)c2ccco2)cc1C` the cytotoxicity was -1.9%.
`CCOC(=O)c1cccc(Nc2nc(C)cc(C)n2)c1` gave a cytotoxicity of 0.1%.
`COc1ccccc1NC(=O)N(CCN(C)C)Cc1cc2cc(C)ccc2[nH]c1=O` gave a cytotoxicity of 19.6%.
Compound `CC1(C)CC(=O)C(C=Nc2cccnc2)=C(O)C1` has a cytotoxicity of 7.1%.
`CSc1ccccc1NC(=O)c1ccco1` showed a cytotoxicity of 4.6%.
Compound `COc1cc(OC)cc(-n2nnnc2SCC(=O)N2CCCC2)c1` has a cytotoxicity of -16%.
In the case of `CCOC(=O)c1ccc(NC(=O)CCc2nc(-c3cccc(C)c3)no2)cc1`, the cytotoxicity is reported as 1%.
For `Cn1c(SC2=CS(=O)(=O)c3ccccc32)nc2ccccc21`, the cytotoxicity was 86.7% (active).
`CCOc1ccc(CN2C(=O)CCC2(C)C(=O)NCc2cccnc2)cc1` (stereo not drawn) showed a cytotoxicity of 6.9%.
In the case of `O=C(Nc1ccccc1-c1nc2ccccc2s1)c1ccco1`, the cytotoxicity is reported as 7.5%.
Work on `c1coc(-c2nc3ccccc3nc2-c2ccco2)c1` yielded a cytotoxicity of -6.2%.
Compound `CCOC(=O)C1=C(C)NC2=C(C(=O)c3ccccc32)C1c1cccnc1` (stereo not drawn) has a cytotoxicity of 12.3%.
Work on `O=C1COc2ccc(C(=O)c3ccccc3)cc2CN1` yielded a cytotoxicity of -4.7%.
Compound `O=C(OCC(=O)N1CCN(C(=O)c2ccco2)CC1)c1cc(=O)c2ccccc2o1` has a cytotoxicity of -1.9%.
`N#CCCN1CCN(S(=O)(=O)c2ccc(S(=O)(=O)N3CCCCCC3)cc2)CC1` showed a cytotoxicity of 0.7%.
In the case of `Cc1cc(C)c(NC2=NCC(=O)N2C2CCCCC2)c(C)c1`, the cytotoxicity is reported as -9.5%.
Compound `CCOc1ccc(Cl)cc1S(=O)(=O)n1nnc2ccccc21` has a cytotoxicity of 4.6%.
